Source: the supplement of paper PMC11732987, “Enantioselective OTUD7B fragment discovery through chemoproteomics screening and high-throughput optimisation” (Communications Chemistry, 2025)

Experiments:
Assay in all cases: log2 ratio of Biotin-Ahx-Ub-VS probe labelling (fragment/DMSO); higher = less target engagement (more negative = stronger competition), active = hit call of the paper (q ≤ 0.05, log2 ratio ≤ -1)
Details in all cases: compound concentration: 200 uM; treatment time: 3 h
USP34 = USP34 (UniProt Q70CQ2)
Sequence of USP34 (Q70CQ2 whole entry, the tested form may be a part): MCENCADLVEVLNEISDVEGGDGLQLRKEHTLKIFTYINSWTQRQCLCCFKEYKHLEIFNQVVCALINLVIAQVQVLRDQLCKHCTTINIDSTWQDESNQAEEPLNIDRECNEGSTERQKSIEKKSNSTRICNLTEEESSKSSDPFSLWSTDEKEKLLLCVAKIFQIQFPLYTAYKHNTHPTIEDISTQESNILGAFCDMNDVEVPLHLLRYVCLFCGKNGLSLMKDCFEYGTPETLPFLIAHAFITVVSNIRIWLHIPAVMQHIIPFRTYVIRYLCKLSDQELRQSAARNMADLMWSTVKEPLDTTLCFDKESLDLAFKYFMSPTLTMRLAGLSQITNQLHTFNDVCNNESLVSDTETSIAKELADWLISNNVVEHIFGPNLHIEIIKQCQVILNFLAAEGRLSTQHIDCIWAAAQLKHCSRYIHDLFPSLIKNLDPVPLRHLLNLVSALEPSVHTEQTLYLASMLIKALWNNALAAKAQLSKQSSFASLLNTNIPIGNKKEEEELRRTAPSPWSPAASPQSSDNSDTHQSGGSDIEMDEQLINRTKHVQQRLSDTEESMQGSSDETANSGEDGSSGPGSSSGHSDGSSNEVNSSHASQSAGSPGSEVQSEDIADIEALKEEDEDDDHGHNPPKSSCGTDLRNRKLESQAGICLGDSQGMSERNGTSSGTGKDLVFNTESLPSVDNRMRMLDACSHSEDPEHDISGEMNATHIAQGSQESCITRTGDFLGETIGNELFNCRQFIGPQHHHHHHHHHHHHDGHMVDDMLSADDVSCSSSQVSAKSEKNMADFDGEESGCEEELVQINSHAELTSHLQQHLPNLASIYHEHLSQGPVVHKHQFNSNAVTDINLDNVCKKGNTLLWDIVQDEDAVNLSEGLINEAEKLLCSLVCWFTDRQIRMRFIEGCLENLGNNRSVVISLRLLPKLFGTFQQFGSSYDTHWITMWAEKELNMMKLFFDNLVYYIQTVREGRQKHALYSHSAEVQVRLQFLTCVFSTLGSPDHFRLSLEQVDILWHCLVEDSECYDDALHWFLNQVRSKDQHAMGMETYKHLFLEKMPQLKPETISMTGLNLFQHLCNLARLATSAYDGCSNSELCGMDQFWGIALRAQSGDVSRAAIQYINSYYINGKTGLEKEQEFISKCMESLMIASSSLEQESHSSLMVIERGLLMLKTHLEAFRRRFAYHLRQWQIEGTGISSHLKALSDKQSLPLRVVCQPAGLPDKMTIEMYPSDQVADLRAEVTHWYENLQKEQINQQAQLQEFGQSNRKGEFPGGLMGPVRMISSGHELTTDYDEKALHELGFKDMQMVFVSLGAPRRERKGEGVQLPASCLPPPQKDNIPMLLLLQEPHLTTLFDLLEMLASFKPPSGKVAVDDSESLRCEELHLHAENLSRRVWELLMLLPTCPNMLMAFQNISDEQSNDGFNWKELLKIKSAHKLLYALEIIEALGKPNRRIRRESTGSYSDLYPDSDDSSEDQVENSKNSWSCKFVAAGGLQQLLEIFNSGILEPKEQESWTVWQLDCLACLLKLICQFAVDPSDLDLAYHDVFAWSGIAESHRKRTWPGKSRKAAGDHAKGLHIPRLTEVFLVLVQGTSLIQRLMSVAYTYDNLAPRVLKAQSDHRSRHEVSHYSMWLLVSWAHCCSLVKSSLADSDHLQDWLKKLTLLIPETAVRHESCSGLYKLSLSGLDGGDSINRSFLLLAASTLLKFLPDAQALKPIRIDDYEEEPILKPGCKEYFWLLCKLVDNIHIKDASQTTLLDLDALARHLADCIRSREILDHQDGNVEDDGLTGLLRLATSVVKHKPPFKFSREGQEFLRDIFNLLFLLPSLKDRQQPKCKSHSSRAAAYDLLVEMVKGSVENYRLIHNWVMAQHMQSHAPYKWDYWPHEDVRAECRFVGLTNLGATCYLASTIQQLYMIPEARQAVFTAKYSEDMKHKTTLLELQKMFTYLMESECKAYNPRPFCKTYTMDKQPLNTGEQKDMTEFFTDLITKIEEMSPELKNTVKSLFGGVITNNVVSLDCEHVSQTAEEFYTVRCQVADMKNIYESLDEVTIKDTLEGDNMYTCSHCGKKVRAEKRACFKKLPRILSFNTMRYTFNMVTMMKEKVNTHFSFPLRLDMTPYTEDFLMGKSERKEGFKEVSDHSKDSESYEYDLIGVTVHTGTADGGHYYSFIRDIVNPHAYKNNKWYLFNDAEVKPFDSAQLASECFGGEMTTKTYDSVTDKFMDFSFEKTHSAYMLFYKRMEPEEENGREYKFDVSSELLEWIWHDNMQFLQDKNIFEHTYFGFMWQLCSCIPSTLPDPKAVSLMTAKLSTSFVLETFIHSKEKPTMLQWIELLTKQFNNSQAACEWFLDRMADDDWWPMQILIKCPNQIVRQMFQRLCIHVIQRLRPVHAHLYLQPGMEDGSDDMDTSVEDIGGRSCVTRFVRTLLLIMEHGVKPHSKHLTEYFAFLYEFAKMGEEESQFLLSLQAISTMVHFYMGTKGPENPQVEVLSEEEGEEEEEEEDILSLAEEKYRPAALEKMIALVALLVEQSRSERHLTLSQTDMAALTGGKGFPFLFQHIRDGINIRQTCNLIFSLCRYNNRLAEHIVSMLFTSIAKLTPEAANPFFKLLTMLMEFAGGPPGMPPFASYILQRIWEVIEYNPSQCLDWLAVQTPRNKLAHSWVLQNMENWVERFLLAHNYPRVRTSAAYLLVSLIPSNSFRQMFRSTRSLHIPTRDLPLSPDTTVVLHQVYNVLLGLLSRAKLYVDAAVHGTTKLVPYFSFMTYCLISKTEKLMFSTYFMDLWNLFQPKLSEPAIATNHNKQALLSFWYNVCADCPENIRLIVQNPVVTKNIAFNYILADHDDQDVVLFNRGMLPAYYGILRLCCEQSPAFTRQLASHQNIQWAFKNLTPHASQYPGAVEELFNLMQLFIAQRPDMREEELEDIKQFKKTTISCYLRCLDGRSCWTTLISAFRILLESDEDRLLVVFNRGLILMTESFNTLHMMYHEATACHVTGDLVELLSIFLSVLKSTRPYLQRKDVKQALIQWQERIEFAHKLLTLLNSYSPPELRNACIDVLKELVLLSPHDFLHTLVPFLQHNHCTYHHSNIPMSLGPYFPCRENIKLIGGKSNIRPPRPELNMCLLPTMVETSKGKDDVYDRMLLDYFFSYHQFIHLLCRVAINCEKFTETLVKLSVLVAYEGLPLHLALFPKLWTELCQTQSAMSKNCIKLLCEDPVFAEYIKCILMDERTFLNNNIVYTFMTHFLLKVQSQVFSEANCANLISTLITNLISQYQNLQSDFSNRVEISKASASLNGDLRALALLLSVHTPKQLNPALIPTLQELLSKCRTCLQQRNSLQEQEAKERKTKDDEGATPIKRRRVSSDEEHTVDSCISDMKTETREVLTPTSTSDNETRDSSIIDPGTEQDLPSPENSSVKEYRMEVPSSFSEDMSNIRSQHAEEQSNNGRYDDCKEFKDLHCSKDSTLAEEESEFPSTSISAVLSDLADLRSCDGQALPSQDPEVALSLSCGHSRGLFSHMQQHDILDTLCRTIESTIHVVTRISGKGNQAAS
Procedure, shortened: (§1)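 Using Biotin-Ahx-Ub-VS at 0.5 µM final for 1 h, DUBs were labelled in HEK293T lysate (495 µg per sample) that had first been treated in triplicate with fragment at 200 µM or vehicle for 3 h. NeutrAvidin enrichment, LysC and trypsin digestion and diaPASEF LC-MS/MS followed. Spectronaut label-free quantities were global-median-normalised. Values are average log2 fragment/vehicle ratios by unpaired t-test, using proteins with ≥2 unique peptides.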

USP36 = biological target: T1, USP36 (UniProt Q9P275)
T1 sequence (whole entry): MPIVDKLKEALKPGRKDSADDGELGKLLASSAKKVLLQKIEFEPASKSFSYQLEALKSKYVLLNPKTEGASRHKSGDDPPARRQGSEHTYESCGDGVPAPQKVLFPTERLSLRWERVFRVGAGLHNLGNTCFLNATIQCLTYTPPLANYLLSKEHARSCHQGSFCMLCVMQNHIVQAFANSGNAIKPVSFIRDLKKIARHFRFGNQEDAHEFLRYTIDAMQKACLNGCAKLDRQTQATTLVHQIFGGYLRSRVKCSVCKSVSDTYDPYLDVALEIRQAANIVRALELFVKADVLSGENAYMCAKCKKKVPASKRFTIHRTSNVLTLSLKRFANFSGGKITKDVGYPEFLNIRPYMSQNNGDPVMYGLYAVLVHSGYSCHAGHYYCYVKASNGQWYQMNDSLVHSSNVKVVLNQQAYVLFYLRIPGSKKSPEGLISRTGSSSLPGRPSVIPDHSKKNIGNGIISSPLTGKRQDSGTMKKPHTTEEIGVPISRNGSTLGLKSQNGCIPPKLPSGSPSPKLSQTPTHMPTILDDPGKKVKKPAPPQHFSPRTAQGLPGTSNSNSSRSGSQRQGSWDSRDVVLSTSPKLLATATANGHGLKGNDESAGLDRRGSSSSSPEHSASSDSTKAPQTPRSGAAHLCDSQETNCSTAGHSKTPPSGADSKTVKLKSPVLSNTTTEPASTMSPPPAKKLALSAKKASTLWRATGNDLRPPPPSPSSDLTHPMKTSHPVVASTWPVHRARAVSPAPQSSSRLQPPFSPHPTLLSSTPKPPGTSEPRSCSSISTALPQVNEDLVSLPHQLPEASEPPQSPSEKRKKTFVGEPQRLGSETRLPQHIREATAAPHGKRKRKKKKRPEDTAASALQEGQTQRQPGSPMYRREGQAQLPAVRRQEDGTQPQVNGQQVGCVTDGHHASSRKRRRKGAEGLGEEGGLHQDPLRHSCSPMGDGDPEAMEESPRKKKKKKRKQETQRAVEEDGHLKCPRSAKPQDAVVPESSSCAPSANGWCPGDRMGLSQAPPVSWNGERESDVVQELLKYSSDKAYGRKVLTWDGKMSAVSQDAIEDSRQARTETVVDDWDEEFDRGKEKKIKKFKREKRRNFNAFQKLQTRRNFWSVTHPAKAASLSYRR
Procedure, shortened: as §1

USP38 = biological target: T2, USP38 (UniProt Q8NB14)
T2 sequence (whole entry): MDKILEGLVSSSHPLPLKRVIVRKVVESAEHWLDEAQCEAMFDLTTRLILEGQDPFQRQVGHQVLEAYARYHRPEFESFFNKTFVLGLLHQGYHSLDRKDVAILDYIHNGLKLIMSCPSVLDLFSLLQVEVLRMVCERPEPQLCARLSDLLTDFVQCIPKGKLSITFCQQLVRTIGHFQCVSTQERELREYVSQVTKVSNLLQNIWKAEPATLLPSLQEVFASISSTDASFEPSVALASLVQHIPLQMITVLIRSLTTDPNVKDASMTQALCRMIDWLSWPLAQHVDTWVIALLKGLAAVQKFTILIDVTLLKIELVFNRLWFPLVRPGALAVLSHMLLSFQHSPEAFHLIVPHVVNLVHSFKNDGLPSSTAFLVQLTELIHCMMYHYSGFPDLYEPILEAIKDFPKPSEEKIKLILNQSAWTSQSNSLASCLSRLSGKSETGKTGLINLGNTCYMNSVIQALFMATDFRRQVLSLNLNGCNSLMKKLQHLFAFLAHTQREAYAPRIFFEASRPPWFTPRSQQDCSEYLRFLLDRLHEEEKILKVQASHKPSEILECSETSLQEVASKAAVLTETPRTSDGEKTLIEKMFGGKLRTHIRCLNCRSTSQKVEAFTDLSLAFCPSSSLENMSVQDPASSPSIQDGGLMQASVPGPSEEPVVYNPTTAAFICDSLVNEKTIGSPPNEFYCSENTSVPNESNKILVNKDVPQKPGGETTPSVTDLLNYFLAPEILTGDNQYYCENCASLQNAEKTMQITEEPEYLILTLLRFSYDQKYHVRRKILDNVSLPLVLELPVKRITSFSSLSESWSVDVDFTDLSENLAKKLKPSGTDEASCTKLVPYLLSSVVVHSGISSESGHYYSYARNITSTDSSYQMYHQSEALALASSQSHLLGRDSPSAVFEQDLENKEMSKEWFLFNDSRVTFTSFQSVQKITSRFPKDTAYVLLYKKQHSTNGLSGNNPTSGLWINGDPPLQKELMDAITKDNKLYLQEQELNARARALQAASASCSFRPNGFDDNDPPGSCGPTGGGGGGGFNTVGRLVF
Procedure, shortened: as §1

USP39 = biological target: T3, USP39 (UniProt Q53GS9)
T3 sequence (whole entry): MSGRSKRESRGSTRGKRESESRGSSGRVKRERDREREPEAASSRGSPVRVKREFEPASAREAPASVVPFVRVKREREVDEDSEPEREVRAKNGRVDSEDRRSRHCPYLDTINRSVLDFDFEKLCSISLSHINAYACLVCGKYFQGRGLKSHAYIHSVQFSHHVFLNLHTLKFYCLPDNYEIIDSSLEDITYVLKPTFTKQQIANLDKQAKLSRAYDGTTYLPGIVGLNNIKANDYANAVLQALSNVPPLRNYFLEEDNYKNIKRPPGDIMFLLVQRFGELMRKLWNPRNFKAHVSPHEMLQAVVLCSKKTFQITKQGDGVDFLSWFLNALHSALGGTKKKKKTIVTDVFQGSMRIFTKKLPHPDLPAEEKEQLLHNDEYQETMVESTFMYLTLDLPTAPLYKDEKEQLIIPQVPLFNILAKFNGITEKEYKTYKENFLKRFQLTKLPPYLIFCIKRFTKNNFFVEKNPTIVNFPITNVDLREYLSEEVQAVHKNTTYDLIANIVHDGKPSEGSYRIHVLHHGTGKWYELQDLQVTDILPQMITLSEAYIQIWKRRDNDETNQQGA
Procedure, shortened: as §1

USP4 = biological target: T4, USP4 (UniProt Q13107)
T4 sequence (whole entry): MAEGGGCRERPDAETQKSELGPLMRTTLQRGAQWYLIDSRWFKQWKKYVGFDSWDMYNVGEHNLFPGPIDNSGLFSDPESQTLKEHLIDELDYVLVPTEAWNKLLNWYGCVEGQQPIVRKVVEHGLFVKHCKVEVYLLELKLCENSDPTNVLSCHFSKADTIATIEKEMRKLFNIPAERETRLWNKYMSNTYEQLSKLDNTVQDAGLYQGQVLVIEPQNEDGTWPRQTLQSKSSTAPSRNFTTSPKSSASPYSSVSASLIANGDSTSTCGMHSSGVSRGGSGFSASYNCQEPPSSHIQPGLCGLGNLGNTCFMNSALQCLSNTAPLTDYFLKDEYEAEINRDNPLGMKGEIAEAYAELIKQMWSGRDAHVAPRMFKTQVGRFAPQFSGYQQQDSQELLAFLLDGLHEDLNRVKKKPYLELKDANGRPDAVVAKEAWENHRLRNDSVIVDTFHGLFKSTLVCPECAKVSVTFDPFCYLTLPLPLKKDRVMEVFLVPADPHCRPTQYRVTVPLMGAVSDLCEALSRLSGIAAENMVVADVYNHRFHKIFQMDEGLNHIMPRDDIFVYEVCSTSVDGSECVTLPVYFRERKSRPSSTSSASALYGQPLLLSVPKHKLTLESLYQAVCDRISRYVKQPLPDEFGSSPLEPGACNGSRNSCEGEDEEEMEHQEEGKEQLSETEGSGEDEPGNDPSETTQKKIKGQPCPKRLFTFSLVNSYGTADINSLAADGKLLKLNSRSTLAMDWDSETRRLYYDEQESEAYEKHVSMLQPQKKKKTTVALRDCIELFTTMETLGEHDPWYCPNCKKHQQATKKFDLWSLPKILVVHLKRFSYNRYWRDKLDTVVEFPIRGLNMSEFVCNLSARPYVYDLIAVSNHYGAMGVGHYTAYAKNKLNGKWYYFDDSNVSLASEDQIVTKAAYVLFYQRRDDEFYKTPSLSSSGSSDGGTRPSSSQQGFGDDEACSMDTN
Procedure, shortened: as §1

Measured: log2 ratio of Biotin-Ahx-Ub-VS probe labelling

O=C(CCl)N1CCCN(C(=O)c2ccc(Cl)cc2)CC1
inactive: USP34 -0.425 | USP36 0.0741 | USP38 -0.22 | USP39 -0.317 | USP4 -0.259
